Where “and” joins values, the source holds several entries; their conditions need not be identical. Equal values may be shown once. Out of some 310,000 compounds screened, about 17,000 (5.5%) were called active. About 11% were inconclusive and are not listed. Calls follow the shape of the dose curve; as a rule, active = well fitted inhibition curve with a large enough effect; inconclusive = small, poorly fitted or top-dose-only effect, or effect the other way; inactive = no such curve, though single readings can be large or run the other way. What follows is part of a selection rich in actives, with near analogues and random picks from the rest.
These molecules were tested against Nuclear receptor ROR-gamma (Mus musculus) (UniProt P51450) (assay: qHTS for inhibitors of ROR gamma transcriptional activity). Details: Drosophila S2 Gal4-RORgamma UAS-luciferase reporter, 20 h; series mostly up to 53.6 µM; activity change, negative = inhibition: at the top concentration.
Chain of Nuclear receptor ROR-gamma (Mus musculus) (P51450 whole entry, looked up, the tested form may be a part): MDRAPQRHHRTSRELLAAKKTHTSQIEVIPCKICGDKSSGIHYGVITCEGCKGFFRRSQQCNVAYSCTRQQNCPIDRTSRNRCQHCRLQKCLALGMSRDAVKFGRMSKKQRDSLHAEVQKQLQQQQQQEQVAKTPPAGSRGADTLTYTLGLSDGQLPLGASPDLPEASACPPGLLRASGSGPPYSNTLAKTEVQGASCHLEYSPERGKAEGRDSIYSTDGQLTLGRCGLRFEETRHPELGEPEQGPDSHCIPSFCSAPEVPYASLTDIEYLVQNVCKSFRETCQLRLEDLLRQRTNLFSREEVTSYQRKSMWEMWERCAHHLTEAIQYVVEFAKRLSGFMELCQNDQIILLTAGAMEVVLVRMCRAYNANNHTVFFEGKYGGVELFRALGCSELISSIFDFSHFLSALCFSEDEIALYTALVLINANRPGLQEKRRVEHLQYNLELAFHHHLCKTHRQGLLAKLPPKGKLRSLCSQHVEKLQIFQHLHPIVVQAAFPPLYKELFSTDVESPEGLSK
From the text: NIH Molecular Libraries Probe Production Network [MLPCN] NIH Chemical Genomics Center [NCGC] MLPCN Grant: R03 DA026211-01 Assay Provider: Dan Littman, New York University Assay Overview: The retinoic acid-related orphan receptor (ROR) gamma is a transcription factor that has a central role in the differentiation of Th17 cells, a subset of T helper cells that secrete the inflammatory cytokines IL-17, IL-17F, and IL-22. Th17 cells have been implicated in graft versus host disease, autoimmune disease and asthma. ROR gamma is induced in naive T helper cells in the presence of TGF-beta combined with IL-6, IL-21, or IL-23, and thereafter directs the expression of the Th17 lineage cytokines. To study the mechanism of action of ROR gamma, an insect cell-based assay was screened. This Drosophila Schneider cell line was stably transfected with two vectors: a gene expressing a fusion of the Gal4 DNA binding domain and ROR gamma transactivation domain under the control of the metallothionine promoter and a Photinus luciferase reporter regulated by the Gal4 binding site enhancer, UAS. […] Small molecule inhibitors of ROR gamma activity are detected by a decrease in luciferase reporter activity.
Assay Protocol Summary: For screening, 600 cells in 4 uL/well were dispensed into white solid 1536-well plates (Grenier) using a solenoid-based dispenser. Following transfer of 23 nL compound or DMSO vehicle by a pin tool, the plates were incubated 1 hr at ambient temperature, and 1 uL/well copper sulfate (700 uM final concentration) was added. The plates were centrifuged 15 s at 1000 RPM and incubated 20 hr at ambient temperature. After addition of 1.5 uL Photinus luciferase detection reagent, the plates were incubated 10 min at ambient temperature and then read by an ViewLux (Perkin Elmer) to detect luminescence. Keywords: NIH Roadmap, MLPCN, MLI, MLSMR, qHTS, NCGC, qHTS, nuclear hormone receptor, retinoic acid-related orphan receptor, ROR gamma
% is scaled to controls: 0 for no effect and ±100 for the full control effect; potency is read from the fitted curve at half-maximal effect.
Also: nearly all actives have a fitted effect of over 60% in size.

| SMILES | activity change, negative = inhibition | Potency |
| --- | --- | --- |
| COc1cccc(C(=O)N/N=C(\C)c2cccc(NC(=O)c3ccc(F)cc3)c2)c1OC | 19% (inactive) |  |
| COc1ccc(N2C(=O)C3CCCN3C2c2cccc(OC)c2)cc1 (stereo not drawn) | 3.84% (inactive) |  |
| Cc1cnc(NC(=O)CSc2nnc(C)s2)s1 | 0% (inactive) |  |
| CCOC(=O)C1=C(CCc2ccccc2)NC(=O)NC1c1ccc2ccccc2c1 (stereo not drawn) | 30% (inactive) |  |
| CCOC(=O)c1c(-c2ccccc2)oc2ccc(OCC(N)=O)cc12 | 61.5% (inactive) |  |
| COCCNC(=S)N(CCc1c(C)[nH]c2ccc(C)cc12)Cc1cccnc1 | 5.98% (inactive) |  |
| COc1cc(C(=O)NC2CCN(Cc3ccccc3)CC2)cc(Cl)c1OC(C)C | -13.7% (inactive) |  |
| O=C(CO/N=C/c1ccccc1OC(F)F)NC1CCCC1 | -1.76% (inactive) |  |
| COc1ccc(-c2nc(CS(=O)CC(=O)NCc3cccnc3)c(C)o2)cc1OC (stereo not drawn) |  | 11.2 µM (active) |
| O=S(=O)(c1ccccc1)c1nc(Cc2ccccc2)oc1N1CCOCC1 | -3.36% (inactive) |  |
| CNC(=S)NNC(=O)c1cccn(Cc2ccccc2)c1=O | 38.7% (inactive) |  |
| COc1ccc2[nH]c3nc(SCC(=O)NC4CC4)nnc3c2c1 | -8.92% (inactive) |  |
| Cc1nn(CC(=O)NCCc2ccccc2)c(=O)c2cc3occc3n12 | 19.9% (inactive) |  |
| Cc1noc(C)c1CSCC(=O)N(CCC(C)C)c1c(N)n(Cc2ccccc2)c(=O)[nH]c1=O | -24.5% (inactive) |  |
| Cc1ccnc(SCC(N)=O)n1 | 9.61% (inactive) |  |
| Cc1ccccc1C(=O)Nc1ccc(N2CCCCCC2)cc1 | 14.4% (inactive) |  |
| CCNC(=O)CC1C(=O)N(c2ccc(OC)cc2)C(=O)N1CCOC (stereo not drawn) | -1.87% (inactive) |  |
| O=C(COc1ccc(Br)cc1F)NC1CCN(Cc2ccccc2)CC1 | -11% (inactive) |  |
| COc1ccc(OCC(=O)Nc2ccc(N3CCC(C)CC3)cc2)cc1 | -21.7% (inactive) |  |
| COCCCn1c(SCC(=O)NC2CCCC2)nnc1-c1ccccc1 | -12.2% (inactive) |  |
| COc1cccc(OCc2nnc3n2N=C(c2ccccc2)C(CC(=O)O)S3)c1 (stereo not drawn) | -7.78% (inactive) |  |
| COc1cc2ccccc2cc1C(=O)N(CCN(C)C)c1nc2c(F)cccc2s1 | -22.6% (inactive) |  |
| O=C(NC(=S)Nc1ccccc1N1CCCCC1)c1ccc(F)cc1 |  | 3.98 µM (active) |

| SMILES | activity change, negative = inhibition | Potency |
| --- | --- | --- |
| CC(C)(C)n1nnnc1C(c1ccc(Cl)cc1)N1CCSCC1 (stereo not drawn) | -6.3% (inactive) |  |
| COc1cccc(NC(=O)CC2C(=O)NCCN2C(=S)Nc2ccc(F)cc2)c1 (stereo not drawn) | 29.9% (inactive) |  |
| COc1ccc(CC(=O)Nc2nc3n(n2)C(c2ccccc2)CC(=O)N3)cc1OC (stereo not drawn) | -4.03% (inactive) |  |
| Cc1ccc(S(=O)(=O)N2CCCC(C(=O)N3CCN(C)CC3)C2)cc1 (stereo not drawn) | -10.6% (inactive) |  |
| CN(C)CCCN(C(=O)COc1ccccc1)c1nc2c(Cl)cccc2s1 | -9.36% (inactive) |  |
| CC(=O)N1CCOc2ccc(S(=O)(=O)N3CCC(C(=O)Nc4ccccc4F)CC3)cc21 | 3.01% (inactive) |  |
| CCOc1cc(N2CCOCC2)c(OCC)cc1NC(=O)COc1cccc2cccnc12 | -34.3% (inactive) |  |
| O=C(NCc1ccc(F)cc1)C1CCN(C(=O)Nc2ccc(F)cc2)CC1 | 12.7% (inactive) |  |
| CCCC(=O)Nc1cccc(NC(=S)NC(=O)C(C)Oc2ccc(Cl)cc2Cl)c1 (stereo not drawn) |  | 6.31 µM (active) |
| O=Cc1c(NCCCN2CCCC2=O)c2ccccc2[nH]c1=O | -8.89% (inactive) |  |
| COc1ccc(C)cc1NC(=S)N1CCOCC1 | 27.8% (inactive) |  |
| C=CCN1C(=O)C(Cc2cccc(Cl)c2)S/C1=N/N=C/c1ccco1 (stereo not drawn) | -19% (inactive) |  |
| Cc1ccccc1NC(=O)Nc1ccccc1N1CCCCC1 | -4.44% (inactive) |  |
| COC(=O)c1cc(S(=O)(=O)NCC2CCN(Cc3ccc(Cl)cc3)CC2)cn1C | -5.73% (inactive) |  |
| O=[N+]([O-])c1ccccc1S(=O)(=O)Nc1cccc2cccnc12 |  | 501 nM (active) and 708 nM (active) |
| Cc1ccc(NC(=O)C/C(N)=N/O)cc1Cl | 15.1% (inactive) |  |
| CN1CCN(C(=O)CCc2nc(-c3ccc(Cl)cc3)no2)CC1 | 22.4% (inactive) |  |
| c1ccc2c(c1)OCC(c1nn3cnnc3s1)O2 (stereo not drawn) | 16.7% (inactive) |  |
| CCCCC(=O)Nc1nnc(S(=O)(=O)N(C)Cc2ccco2)s1 | 32.9% (inactive) |  |
| O=c1[nH]c(NCCO)nnc1Cc1ccc(Cl)cc1 | -12.4% (inactive) |  |
| S=C(Nc1ccc(Br)cc1Cl)N1CCC2(CC1)OCCO2 | -25.8% (inactive) |  |
| CC(C)c1nc(SCC(=O)Nc2cccc(C(=O)O)c2)c2c3c(sc2n1)CCCC3 | 10.5% (inactive) |  |
| Clc1ccc(-c2cc(-c3ccccn3)on2)c(Cl)c1 |  | 3.98 µM (active) |

| SMILES | activity change, negative = inhibition | Potency |
| --- | --- | --- |
| Cc1c(Cl)cccc1NC(=O)NCc1ccc(C)n1C | -21.2% (inactive) |  |
| CCOc1ccc(NC(=O)c2cccc3c2C(=O)N(CC2CCCO2)C3)cc1 (stereo not drawn) | -32.5% (inactive) |  |
| Cc1ccccc1-n1c(C)cc(/C=N/NC(=O)c2ccc(CN3CCOCC3)cc2)c1C |  | 10 µM (active) |
| CN(C(=O)CC1C(=O)NCCN1Cc1ccc(F)cc1Cl)C1CCCCC1 (stereo not drawn) |  | 11.2 µM (active) |
| Cn1cnc2c1c(=O)n(Cc1ccccc1C#N)c(=O)n2C | -22% (inactive) |  |
| Cc1ccc(-c2nnc(SCC(=O)N/N=C/c3cccs3)n2-c2ccc(C)cc2)cc1 |  | 17.8 µM (active) |
| Nc1nnn(CC(=O)N/N=C/c2ccc(O)cc2)n1 | -0.319% (inactive) |  |
| CCOc1ccc(-n2c(O)c(/C=N/Nc3nnc(C)c(=O)[nH]3)c3ccccc3c2=O)cc1 | -23.3% (inactive) |  |
| COc1cc(OC)cc(C(=O)Nc2ccc(-c3nc4ccccc4o3)c(O)c2)c1 |  | 11.2 µM (active) |
| CCOC(=O)c1ccc(NC(=O)c2ccc(NC(=O)C3CCCO3)cc2)cc1 (stereo not drawn) | -2.12% (inactive) |  |
| CCOc1ccc(NC(=O)C2CCN(C(=O)N3CCOc4ccccc43)CC2)cc1 | 20.2% (inactive) |  |
| Cc1cc(=O)oc2c(C)c(OCC(=O)NCCc3ccc(S(N)(=O)=O)cc3)ccc12 | -3.62% (inactive) |  |
| O=c1nc(N/N=C/c2ccco2)cn[nH]1 | -16.9% (inactive) |  |
| COc1ccc(C(=O)NC2CC(C)(C)Cc3c2cnn3-c2ccccc2C)o1 (stereo not drawn) | 0.707% (inactive) |  |
| Cc1c(C)c(C)c2[nH]c(=S)[nH]c2c1C |  | 2.82 µM (active) |
| CCN1CCCC1CNC(=O)c1cc2c(=O)n(C)c3ccccc3c2n1C (stereo not drawn) |  | 3.98 µM (active) |
| CCC1=Nc2cc(C(=O)NCCN3CCCC3)ccc2Sc2ccc(C)cc21 | 2.84% (inactive) |  |
| C=CS(=O)c1sc(Cl)c(N2CCOCC2)c1[N+](=O)[O-] (stereo not drawn) |  | 4.47 µM (active) |
| COc1ccc(C2=NN(C(C)=O)C(c3ccccc3)C2)cc1 (stereo not drawn) | 7.98% (inactive) |  |
| CCc1ccc(C(=O)COC(=O)c2ccco2)cc1 | 3.72% (inactive) |  |
| CCOC(=O)C1CCN(C(=O)CN2C(=O)c3cccnc3Oc3ccc(C)cc32)CC1 | -7.07% (inactive) |  |
| CC(NC(=O)c1ccco1)C(=O)Nc1nc(-c2ccccn2)cs1 (stereo not drawn) |  | 11.2 µM (active) |

From PubChem BioAssay AID2551 (National Center for Advancing Translational Sciences (NCATS), 2010)
